# The supplement of paper PMC4022240
# ± gives the standard deviation.
# T1: HaloTag-ATRX ADD domain (163-292)
# T1 chain: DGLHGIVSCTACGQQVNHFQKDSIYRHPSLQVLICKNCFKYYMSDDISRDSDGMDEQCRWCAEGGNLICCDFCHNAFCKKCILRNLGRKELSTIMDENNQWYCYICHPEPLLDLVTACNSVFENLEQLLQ
# Target: T1, HaloTag-ATRX ADD domain (163-292)
# Experiment: peptide microarray binding signal (635 nm), min-max normalized on array (fraction of array maximum); higher = stronger binding
# Settings: peptide region: Unmod H2A variant; binder concentration: 50 nM
# How it was run: (§1)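 Histone 13-mer peptide–cellulose conjugates were printed in triplicate on nitrocellulose with a Cy3 tracer, then blocked overnight at 4°C. Arrays were probed for 1 h at 4°C with biotin-labelled HaloTag reader fusions (10 nM to 1 μM) plus streptavidin-Alexa Fluor 647, or with rabbit histone antibodies (1:10,000 to 1:2,000) plus anti-rabbit Alexa 647. An Axon GenePix 4000B scanned 635 nm for signal and 532 nm for misprints. Binding signal is the triplicate-spot mean intensity, min-max scaled per library.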
row,Binder,peptide microarray binding signal
1,ILELAGNASRDNK [Unmod H2A variant I L E L A G N A S R D N K],0.0191 ± 0.0013
2,MAAVLEYLTAEIL [Unmod H2A variant M A A V L E Y L T A E I L],0.0107 ± 0.00027
3,DNKKTRIIPRHLQ [Unmod H2A variant D N K K T R I I P R H L Q],0.0223 ± 0.0044
4,YLTAEILELAGNA [Unmod H2A variant Y L T A E I L E L A G N A],0.0171 ± 0.0047
5,ILELAGNAARDNK [Unmod H2A variant I L E L A G N A A R D N K],0.048 ± 0.0046

# Same assay, conditions: peptide region: Unmod H2A variant; binder concentration: 500 nM
row,Binder,peptide microarray binding signal
1,ILELAGNASRDNK [Unmod H2A variant I L E L A G N A S R D N K],0.04029 ± 0.00036
2,MAAVLEYLTAEIL [Unmod H2A variant M A A V L E Y L T A E I L],0.00667 ± 0.00052
3,DNKKTRIIPRHLQ [Unmod H2A variant D N K K T R I I P R H L Q],0.0112 ± 0.0059
4,YLTAEILELAGNA [Unmod H2A variant Y L T A E I L E L A G N A],0.00443 ± 0.0022
5,ILELAGNAARDNK [Unmod H2A variant I L E L A G N A A R D N K],0.0752 ± 0.011

# Target: HaloTag-ING2 PHD (mouse Ing2 200-280)
# Experiment: as above
# Settings: peptide region: Unmod H2A variant; binder concentration: 10 nM
# How it was run: as §1
row,Binder,peptide microarray binding signal
1,ILELAGNASRDNK [Unmod H2A variant I L E L A G N A S R D N K],0.00734 ± 0.00031
2,MAAVLEYLTAEIL [Unmod H2A variant M A A V L E Y L T A E I L],0.00173 ± 2.1e-05
3,DNKKTRIIPRHLQ [Unmod H2A variant D N K K T R I I P R H L Q],0.00245 ± 9.1e-05
4,YLTAEILELAGNA [Unmod H2A variant Y L T A E I L E L A G N A],0.00203 ± 0.00013
5,ILELAGNAARDNK [Unmod H2A variant I L E L A G N A A R D N K],0.0242 ± 0.0025

# Same assay, conditions: peptide region: Unmod H2A variant; binder concentration: 100 nM
row,Binder,peptide microarray binding signal
1,ILELAGNASRDNK [Unmod H2A variant I L E L A G N A S R D N K],0.0487 ± 0.0018
2,MAAVLEYLTAEIL [Unmod H2A variant M A A V L E Y L T A E I L],0.000992 ± 2.8e-05
3,DNKKTRIIPRHLQ [Unmod H2A variant D N K K T R I I P R H L Q],0.0078 ± 0.0012
4,YLTAEILELAGNA [Unmod H2A variant Y L T A E I L E L A G N A],0.00149 ± 4.1e-05
5,ILELAGNAARDNK [Unmod H2A variant I L E L A G N A A R D N K],0.0721 ± 0.0091

# Target: anti-H3K4me3 antibody ab8580
# Experiment: as above
# Settings: peptide region: Unmod H2A variant; binder concentration: 1:2,000 dilution
# How it was run: as §1
row,Binder,peptide microarray binding signal
1,ILELAGNASRDNK [Unmod H2A variant I L E L A G N A S R D N K],0.0164 ± 0.0026
2,MAAVLEYLTAEIL [Unmod H2A variant M A A V L E Y L T A E I L],0.00829 ± 0.0044
3,DNKKTRIIPRHLQ [Unmod H2A variant D N K K T R I I P R H L Q],0.000472 ± 9.6e-05
4,YLTAEILELAGNA [Unmod H2A variant Y L T A E I L E L A G N A],0.000717 ± 0.00017
5,ILELAGNAARDNK [Unmod H2A variant I L E L A G N A A R D N K],0.0104 ± 0.0051

# Same assay, conditions: peptide region: Unmod H2A variant; binder concentration: 1:10,000 dilution
row,Binder,peptide microarray binding signal
1,ILELAGNASRDNK [Unmod H2A variant I L E L A G N A S R D N K],0.00354 ± 0.00017
2,MAAVLEYLTAEIL [Unmod H2A variant M A A V L E Y L T A E I L],0.00217 ± 3.9e-05
3,DNKKTRIIPRHLQ [Unmod H2A variant D N K K T R I I P R H L Q],0.00183 ± 0.00033
4,YLTAEILELAGNA [Unmod H2A variant Y L T A E I L E L A G N A],0.00126
5,ILELAGNAARDNK [Unmod H2A variant I L E L A G N A A R D N K],0.015 ± 0.0031

# Target: anti-H3K9me3 antibody ab8898
# Experiment: as above
# Settings: peptide region: Unmod H2A variant; binder concentration: 1:2,000 dilution
# How it was run: as §1
row,Binder,peptide microarray binding signal
1,ILELAGNASRDNK [Unmod H2A variant I L E L A G N A S R D N K],0.00523 ± 0.00098
2,MAAVLEYLTAEIL [Unmod H2A variant M A A V L E Y L T A E I L],0.000529 ± 1.3e-05
3,DNKKTRIIPRHLQ [Unmod H2A variant D N K K T R I I P R H L Q],0.000317 ± 2.5e-05
4,YLTAEILELAGNA [Unmod H2A variant Y L T A E I L E L A G N A],0.000664 ± 3.6e-05
5,ILELAGNAARDNK [Unmod H2A variant I L E L A G N A A R D N K],0.00921 ± 0.0019

# Same assay, conditions: peptide region: Unmod H2A variant; binder concentration: 1:10,000 dilution
row,Binder,peptide microarray binding signal
1,ILELAGNASRDNK [Unmod H2A variant I L E L A G N A S R D N K],0.00536 ± 0.0001
2,MAAVLEYLTAEIL [Unmod H2A variant M A A V L E Y L T A E I L],0.00075 ± 1.6e-05
3,DNKKTRIIPRHLQ [Unmod H2A variant D N K K T R I I P R H L Q],0.000923 ± 7.7e-05
4,YLTAEILELAGNA [Unmod H2A variant Y L T A E I L E L A G N A],0.00196 ± 0.00018
5,ILELAGNAARDNK [Unmod H2A variant I L E L A G N A A R D N K],0.0132 ± 0.0022
